Results as given in PubChem BioAssay (NCATS).
Records with an inconclusive call do not appear. Active and inactive are the calls of the source. The call rests on the fitted dose curve; in most records, active means well fitted inhibition curve with a large enough effect; inconclusive means small, poorly fitted or top-dose-only effect; inactive means flat fitted curve, though single readings scatter.

Legend:
Assay in all cases: qHTS profiling for inhibitors of Plasmodium falciparum proliferation (AID 504749); further: nearly all actives have a fitted effect of over 60% in size
Conditions in all cases: P. falciparum in erythrocytes, SYBR Green DNA, 72 h; series mostly up to 28.7 µM
CP192 = system: CP192
Method in brief: (§1)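 P. falciparum-infected erythrocytes (0.3% parasitemia, 2.5% hematocrit final) were exposed to compounds for 72 h at 37 C in 5% CO2, then lysed with SYBR Green buffer overnight at room temperature; parasite DNA fluorescence was normalized to artemisinin and DMSO controls.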

CP194 = system: CP194
Method in brief: as §1

CP201 = system: CP201
Method in brief: as §1

CP211 = system: CP211
Method in brief: as §1

CP215 = system: CP215
Method in brief: as §1

CP217 = system: CP217
Method in brief: as §1

CP237 = system: CP237
Method in brief: as §1

CP238 = system: CP238
Method in brief: as §1

CP247 = system: CP247
Method in brief: as §1

CP203 = system: CP203
Method in brief: as §1

Measured: Potency

COc1ccc(OC)c(C(O)C(C)N)c1 (stereo not drawn)
not listed: CP203
inactive: all other assays above

ClC=C(Cl)Cl
inactive: all assays above

C[N+]1(C)CCCCC1COC(=O)C(O)(c1ccccc1)c1ccccc1 (stereo not drawn)
not listed: CP203
inactive: all other assays above

CCCCNCC(O)c1ccc(O)cc1 (stereo not drawn)
not listed: CP203
inactive: all other assays above

O=[N+]([O-])C(Br)(CO)CO
inactive: all assays above

CC(Cc1ccccc1)NC=O (stereo not drawn)
not listed: CP203
inactive: all other assays above

CCC(=O)O[C@@](Cc1ccccc1)(c1ccccc1)[C@@H](C)CN(C)C
not listed: CP211
inactive: all other assays above

OC(c1ccccc1)(c1ccccc1)C1CN2CCC1CC2 (stereo not drawn)
not listed: CP215 | CP237 | CP247
inactive: all other assays above

O=c1[nH]cc(N(CCCl)CCCl)c(=O)[nH]1
inactive: all assays above

O=[N+]([O-])c1cc(I)c(O)c(I)c1
not listed: CP203
inactive: all other assays above

CCCCCCCCCC(=O)O[C@H]1CC[C@H]2[C@@H]3CCC4=CC(=O)CC[C@]4(C)[C@H]3CC[C@]12C
inactive: all assays above

c1ccc2sc(SNC3CCCCC3)nc2c1
inactive: all assays above

CNC(C)C(O)c1ccc(O)cc1 (stereo not drawn)
not listed: CP203
inactive: all other assays above

CCNC(C)Cc1cccc(C(F)(F)F)c1 (stereo not drawn)
not listed: CP237
inactive: all other assays above

CCCC(=O)OC(C(Cl)(Cl)Cl)P(=O)(OC)OC (stereo not drawn)
not listed: CP211 | CP215
inactive: all other assays above

CC1CCC(C(C)C)C(OC(=O)c2ccccc2N)C1 (stereo not drawn)
not listed: CP237
inactive: all other assays above

CCON=O
inactive: all assays above

CCCCCl
not listed: CP203
inactive: all other assays above

CN1c2ccccc2C(NCCCCCCC(=O)O)c2ccc(Cl)cc2S1(=O)=O (stereo not drawn)
not listed: CP203
inactive: all other assays above

O=P(O)(O)C(Cl)(Cl)P(=O)(O)O
not listed: CP203
inactive: all other assays above
